According to PubChem BioAssay (NCATS):
Records with an inconclusive call do not appear. Where a call stands in place of a potency, no number is given. Activity calls are given as the source filed them. The call rests on the fitted dose curve; in most records, active means well fitted cell-killing curve with a large enough effect; inconclusive means small, poorly fitted or top-dose-only effect; inactive means no such curve, though single readings can be large or run the other way. *1 amine or outer side, *2 acyl side, *3 side chain or, on linkers, in order; H or OH if unused. Where a SMILES comes first, the peptide text is derived from it. Bridges are numbered along the chain shown (N, C = ends). [ ]: non-standard residue; d: D form. The star is where a group is joined. ξ: configuration not given here. X10 = NC1=NCCC(C(N[*:1])C(=O)[*:2])N1; ΔAla(3-NHCONH2) = NC(=O)NC=C(N)C(=O)O; ξβ3hOrn = NCCCC(N)CC(=O)*; Dap = NC[CH](N)C(=O)O

Experiment: qHTS of pediatric cancer cell lines to identify multiple opportunities for drug repurposing: Primary screen for Rh30 cells (AID 1347107); further: nearly all actives have a fitted effect of over 75% in size
Conditions: Rh30 rhabdomyosarcoma viability, CellTiter-Glo luminescence, 48 h; series mostly up to 46 µM
From the text: Drug repurposing or repositioning has been offered as a strategy for drug development in oncology programs. This approach has special potential for childhood cancers and other rare or orphan diseases, where the expected return on new drug development has been a disincentive to pharmaceuticals.
In this project we exploit the poly-pharmacology of drugs to discover new indications via phenotypic screening of a panel of 19 well-characterized cell lines derived from solid tumors seen in children and adolescents. The goal is to identify approved drugs with previously unrecognized anticancer properties that has the potential to reveal new mechanisms and biological processes involved in carcinogenesis or drug resistance. We employed a titration-based paradigm (quantitative high-throughput screening or qHTS), where all compounds were tested at multiple concentrations for their effect on cell viability. Concentration-response curves (CRCs) were derived directly from the primary screen, and both potency and efficacy values were used to identify compounds with robust bioactivity profiles. We screened the NIH Chemical Genomics Center (NCGC) Pharmaceutical Collection (NPC) and Mechanism Interrogation Plate (MIPE) small molecule collections of approved and investigational compounds against these cell lines; and measured metabolically active cells after 48 hours of compound treatment as a proxy for cell viability.
Assay Submitter: Nathalia J. Martinez, National Center for Advancing Translational Sciences, National Institutes of Health, Rockville, MD, USA; email: natalia.martinez@nih.gov
[1] Shen, M et al. Quantitative high-throughput phenotypic screening of pediatric cancer cell lines identifies multiple opportunities for drug repurposing. Oncotarget 2017 Dec 19;9(4):4758-4772. PMID 29435139.
The cells were obtained from University of North Carolina (UNC), Pediatric Preclinical Testing Program (PPT), and Coriell Institute (CI).
qHTS cell viability assay:
Cells were assayed in growth media at a density of 500-1,000 cells/well. Five microliters of cells were dispensed into 1,536-well, white, solid-bottom, TC-treated plates (Greiner Bio One) using a multidrop dispenser and incubated at 37 degrees C, 5% CO2, under a humidified atmosphere for 5 hours. Twenty-three nanoliters of compounds and controls (neutral control DMSO or positive control bortezomib at final concentration of 2.3 µM) were subsequently transferred by Kalypsys pintool. For primary screens, the MIPE collection was tested at 11-point dilutions (final concentrations range from 0.78 nM to 46 µM) and the NPC collection at 8-point dilutions (final concentrations range from 0.59 nM to 46 µM). Compounds tested in follow-up screens were assayed at 11-point dilutions. Cells were incubated for 48 hours, followed by addition of 3 µL of CellTiter-Glo (Promega). After a 15 min incubation at room temperature, samples were analyzed for luminescence intensity using a ViewLux High-throughput CCD imager equipped with clear filters.

SMILES	Potency	activity change, negative = cytotoxic
Cn1c(=O)c2c(ncn2CC(=O)O)n(C)c1=O	inactive	–
CCn1ccc(NS(=O)(=O)c2ccc(N)cc2)nc1=O	inactive	–
O=C1c2ccccc2CCc2ccccc21	inactive	–
O=C(O)c1[nH]n(-c2ccc(S(=O)(=O)O)cc2)c(=O)c1N=Nc1ccc(S(=O)(=O)O)cc1	inactive	–
C/C=C(/C(=C/C)c1ccc(OC(C)=O)cc1)c1ccc(OC(C)=O)cc1	inactive	–
CO/N=C(/C(=O)N[C@@H]1C(=O)N2C(C(=O)O)=C(Cn3nnc(C)n3)CS[C@H]12)c1csc(N)n1	inactive	–
COCCc1ccccn1	inactive	–
NCCCC(N)CC(=O)NCC1NC(=O)C(CO)NC(=O)C(N)CNC(=O)C(C2CCN=C(N)N2)NC(=O)C(=CNC(N)=O)NC1=O (stereo not drawn) (H-[Dap]S[Dap](ξβ3hOrn)[ΔAla(3-NHCONH2)][X10]; lactam 1-C; configuration not given here)	–	22.4% [at 0.597 µM] (inactive)
CC(=O)c1ccc(O)c(C(N)=O)c1	inactive	–
CC(C)(C)c1nnc(NS(=O)(=O)c2ccccc2)s1	inactive	–
O=C(COCCOCCOCC(=O)Nc1c(I)cc(I)c(C(=O)O)c1I)Nc1c(I)cc(I)c(C(=O)O)c1I	inactive	–
CC(C)(C)c1ccc(C(=O)CCCCl)cc1	inactive	–
O=C(CO)[C@@H](O)[C@H](O)[C@@H](O)CO	inactive	–
Cc1ccc(CCn2c3c(c4cc(Cl)ccc42)CN(C)CC3)cn1	inactive	–
Cc1c(C)c2c(c(C)c1OC(=O)CCC(=O)OCCO)CC[C@@](C)(CCC[C@H](C)CCC[C@H](C)CCCC(C)C)O2	inactive	–
COc1ccc2cc(C=O)ccc2c1	inactive	–
COC(=O)CCCCC(CCSS/C(CCO)=C(\C)N(C=O)Cc1cnc(C)nc1N)SC(C)=O (stereo not given)	inactive	–
Cc1ncc([N+](=O)[O-])n1C	inactive	–
O=C(OCCN1CCOCC1)c1cccnc1Nc1cccc(C(F)(F)F)c1	inactive	–
CCC(CN)=C(c1ccccc1)c1ccccc1	inactive	–

SMILES	Potency	activity change, negative = cytotoxic
COc1ccc([C@@H]2Sc3ccccc3NC(=O)[C@@H]2O)cc1	inactive	–
CCCC(=O)O[C@]1(C(=O)COC(=O)CC)CC[C@H]2[C@@H]3CCC4=CC(=O)CC[C@]4(C)[C@H]3[C@@H](O)C[C@@]21C	inactive	–
CCS(=O)(=O)c1ccc(OC)c(C(=O)OC)c1	inactive	–
CCN1CCN(C(=O)N[C@@H](C(=O)N[C@@H]2C(=O)N3[C@@H]2SC(C)(C)[C@H]3C(=O)O)c2ccccc2)C(=O)C1=O	inactive	–
CC1(C)O[C@@H]2C[C@H]3[C@@H]4C[C@H](F)C5=CC(=O)C=C[C@]5(C)[C@@]4(F)[C@@H](O)C[C@]3(C)[C@]2(C(=O)CO)O1	inactive	–
CC(COc1ccccc1)NN (stereo not given)	inactive	–
CCOC(=O)N1CCC(n2c(=O)[nH]c3cc(Cl)ccc32)CC1	inactive	–
O=C1CC2(CCCC2)CC(=O)N1	inactive	–
O=C(O)CCC(=O)OC[C@@H](NC(=O)C(Cl)Cl)[C@H](O)c1ccc([N+](=O)[O-])cc1	inactive	–
C/C(=C1\CCOC(=O)S1)N(C=O)Cc1cnc(C)nc1N	inactive	–
C[C@@]12CCC[C@H]1[C@@H]1CC[C@H]3C[C@@H](O)CC[C@]3(C)[C@H]1CC2	inactive	–
CCCCOC(=O)CCCCCCCCC(=O)OCCCC	inactive	–
CN1CCC(N(Cc2cccs2)c2ccccc2)CC1	inactive	–
COc1cc2c(cc1OC)C(=O)CC2	inactive	–
Nc1ncnc2c1ncn2Cc1c(F)cccc1Cl	inactive	–
Cc1ccc(C(=O)C(=O)O)cc1C	inactive	–
COCCOCC(OC)OC	inactive	–
CCc1cc2cc(OC)c(OC)cc2c(Cc2ccccc2)n1	inactive	–
Cc1ccc2ccc(Cl)cc2n1	inactive	–
N#Cc1cc(NC(=O)C(=O)O)c(Cl)c(NC(=O)C(=O)O)c1	inactive	–
